Out of some 350,000 compounds screened, about 2,400 (0.69%) were called active. Rule as the data show it: active = inhibition above about 41%; inconclusive = no clear call, values can overlap the other calls; inactive = below that. The sample as a whole holds a higher share of actives than the screen did.
Assay: blockers of LMP1-induced NF-kB reporter signal – cell-based, luminescence, single point, primary screen (AID 504558);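 also: 0% = neutral control wells and 100% = reference inhibitor control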
Conditions: LMP1-induced NF-kappaB luciferase reporter cells, at 12.5 µM, active compounds read high

inhibition, inactive:
CCOC(=O)CN/C=C(\C#N)c1ccc(F)cc1 1.95%
CC(C)C(C)NC(=O)COc1nc2ccccc2nc1N(C)C1CCCCC1 (stereo not given) -16%
CCc1nnc(NC(=O)c2cc(S(=O)(=O)N3CCCCC3)ccc2C)s1 2.74%
COc1ccc(CN2C[C@H]3CON(C)[C@H]3C[C@H]2c2ccc(-c3cccc(F)c3)cc2)cc1 6.65%
CN(C)C(CNC(=O)c1cccc(S(=O)(=O)N2CCc3ccccc3C2)c1)c1ccccc1 (stereo not given) -16.9%
NC(=O)CSc1nnc(-c2cccc(S(=O)(=O)N3CCOCC3)c2)o1 1.36%
CN(C)CCN(C(=O)C1CCCCC1)c1nc2cc3c(cc2s1)OCO3 0.636%
C[C@H]1CN([C@@H](C)CO)C(=O)c2cc(C3=CCCCC3)cnc2O[C@@H]1CN(C)C(=O)Cc1ccccc1 5.28%
COc1ccc(OC)c(C(=O)NC2CCCc3c2cnn3-c2cc(C)cc(C)c2)c1 (stereo not given) -16.3%
O=C(/C=C\c1ccc2c(c1)OCO2)NC1(C(=O)Nc2ccc3c(c2)OCCO3)CCCCC1 -3.03%
CC(C)n1cnc2c(Nc3cccc(Cl)c3)nc(N(CCO)CCCO)nc21 -2.02%
CNC(=O)C[C@H]1C(=O)N(c2ccc(OC)cc2)C[C@@H]1Cc1ccccc1 -2.06%
COc1ccc(CN2C(=O)C(CC(=O)NCCCCc3ccccc3)CC(C(=O)N3CCOCC3)=C2C)cc1 (stereo not given) -8.73%
C[C@H]1CN([C@@H](C)CO)C(=O)CCCn2nncc2CO[C@@H]1CN(C)S(=O)(=O)c1cccc(C#N)c1 2.8%
NC(=S)NN=Cc1ccc(OC(=O)COc2cc(Cl)c(Cl)cc2Cl)cn1 12.2%
CC(=NNC(N)=O)C1CC2CCC1CC2 (stereo not given) 4.52%
O=C(COC(=O)c1cccc(Cl)c1Cl)NC1CCCCCC1 -5.21%
COc1ccc(Cl)cc1NC(=O)CN(C)C(=O)c1cn(-c2ccccc2)nc1-c1cccs1 2.49%
CCc1noc(C)c1C(=O)OCC(=O)c1ccc(NC(=O)CC(C)C)cc1 7.07%
COc1cc2ccccc2cc1C(=O)N1CCOCC1 25.1%
Cc1cccc(NC(=O)c2nc(S(=O)(=O)Cc3ccccc3)ncc2Cl)c1 19.5%
COc1ccc(NS(=O)(=O)c2ccc(NC(=S)NC(=O)/C=C/c3ccc(C)cc3)cc2)nn1 -1.1%
COC(=O)[C@H]1C[C@H](OC(=O)NCc2ccccc2)[C@@]2(O)CN(S(=O)(=O)c3ccc(C)cc3)CC2[C@H]1C(=O)OC (stereo not given in full) -13.5%
COc1ccc(C(=O)OCC(=O)Nc2cc(C)on2)cc1F -6.31%
CN1OC[C@@H]2CN(S(=O)(=O)c3cccc(C(F)(F)F)c3)[C@H](c3ccc(-c4cc5ccccc5o4)cc3)C[C@@H]21 23.8%
CCN1CCCC1CNC(=O)c1ccc2c(c1)NC(=O)/C(=C\c1ccccc1F)S2 (stereo not given) -8.19%
CC1(C)OC(=O)C2=C(CC(c3ccccc3)OC2CCc2ccccc2)O1 (stereo not given) 3.89%
CC(=O)Nc1c(-c2ccc(C)cc2)nc2ccc(Cl)cn12 6.02%
CCN(CC)C(=O)c1sc2nc(-c3ccccc3)ccc2c1N -15.3%
CCCc1cc(=O)oc2c(C)c(O)c(CN3CCCCC3)cc12 5.86%
O=C(COC(=O)c1ccc(S(=O)(=O)N2CCCCCC2)cc1)Nc1ccccc1C(F)(F)F -10.6%
O=C(C1CC1)N1N=C2CCCCC2C1(O)C(F)(F)F (stereo not given) 0.262%
O=C(Nc1ccc(Cl)cn1)c1ccccc1-c1ccccc1 3.03%
COc1cc(OC)nc(N/N=C(\c2ccccc2)c2ccncc2)n1 3.44%
C/C(COc1ccccc1)=N\NC(=O)c1nnn(-c2nonc2N)c1-c1ccc(C)cc1 4.25%
CC(C)n1ncc2c(C(=O)N3CCN(Cc4cccs4)CC3)cc(C3CC3)nc21 -5.29%
Cc1cc2cc3n(c2nn1)N=C(Cl)CC3 3.98%
COc1cccc(NC(=S)N(Cc2ccc(C)cc2)Cc2ccccn2)c1 -9.16%
C[C@H](CO)N1C[C@H](C)[C@@H](CN(C)C(=O)C2CCCCC2)OCc2cnnn2CCCC1=O 0.386%
Nc1ccccc1-c1nc2ccncc2[nH]1 2.17%
Cc1nonc1C(=O)N/N=C/c1ccc(O)cc1 -10.7%
CCOc1ccc(NC(=S)N2CCC(NC(=O)c3ccccc3)CC2)cc1 0.728%
Cc1cc(=O)cc(C)[nH]1 -6.47%
COc1cccc(CNc2nc(C(F)(F)F)nc3ccccc23)c1 -0.361%
O=C(Nc1cccc2ccccc12)NC1CC1 -3.72%
CCOC(=O)c1c(C)[nH]c(C)c1S(=O)(=O)NCCCc1ccco1 -0.931%
O=C(CCN1CCN(C/C=C/c2ccccc2)CC1)Nc1ccccc1Cl 5.35%
C[C@H]1CN([C@@H](C)CO)C(=O)CCCn2cc(nn2)CO[C@@H]1CN(C)S(=O)(=O)c1cccc(C#N)c1 -4.24%
S=C(NCC1CCCO1)N1CCN(c2ccc(Cl)c(Cl)c2)CC1 (stereo not given) 10%
COc1ccc(C(=O)NCC2CCCO2)cc1S(=O)(=O)NCc1ccc(Cl)cc1 (stereo not given) -0.644%
NC1=CC(=O)C(=O)c2cccnc21 12.1%
COc1cc(C)c(CN2CCN(C(=O)CCC(=O)c3ccc(C)s3)CC2)cc1OC -18.3%
O=C(c1cccs1)N1CCN(Cc2ccc3c(c2)OCO3)CC1 2.81%
CCN(CC)CCN(C(=O)c1ccc2c(c1)CCCC2)c1nc2c(OC)cccc2s1 9.68%
O=C(COc1ccc(S(=O)(=O)Nc2cccc(C(F)(F)F)c2)cc1)N1CCOCC1 5.55%
COCOCCn1cc(CN2CCS(=O)(=O)N(Cc3ccc(-c4cccc(N(C)C)c4)cc3)C(CC(C)C)C2=O)nn1 (stereo not given) 5.25%
O=C(N/N=C/C=C/c1ccco1)c1cccs1 -24.5%
CCN(CC)C(=O)C1=C(C)N(Cc2ccc(C(C)(C)C)cc2)C(=O)C(CC(=O)NCc2cccc3ccccc23)C1 (stereo not given) -0.881%
Cc1ccc(C(=O)NC(=S)Nc2ccc(N3CCOCC3)cc2)cc1 1.51%
CCCCCOC(=O)c1ccc(N2C(=O)C3C4C=CC(C4)C3C2=O)cc1 (stereo not given) 0.71%
Cc1ccc(NC(=O)c2cccc(S(=O)(=O)N3CCCc4ccccc43)c2)nc1 16.9%
COc1ccc(/C=C/c2noc(-c3ccccc3OC(C)=O)n2)cc1 9.61%
COc1ccc(OC)c(/C=C/C(=O)OCC(=O)Nc2ccc3c(c2)OCCO3)c1 0.837%
Cc1ccc2cccc([N+](=O)[O-])c2n1 7.19%
C[C@H]1CN([C@@H](C)CO)C(=O)CCCn2cc(nn2)CO[C@@H]1CN(C)C(=O)Nc1ccccc1 -0.0595%
COc1cccc(OC)c1C(=O)N1CCN(Cc2ccccc2F)CC1 2.93%
CCc1nnc(NC(=O)c2ccc(S(=O)(=O)NC3CCCCC3)cc2)s1 -6.69%
Cc1cc(C)c2cc(C#N)c(N3CCNCC3)nc2c1 -5.81%
CCNC(=S)NNC(=O)c1ccc2ncccc2c1 7.73%
CC(C)c1cc(N=O)cc(C(C)C)c1O 11.3%
O=C(c1cc(-c2ccc(O)cc2)on1)N1CCOCC1 12%

inhibition, active:
COc1ccc(C(=O)NC2CCCc3c2cnn3-c2cccc(C)c2C)c(OC)n1 (stereo not given) 47.8%
O=C(NC(Nc1nc2ccc([N+](=O)[O-])cc2s1)(C(F)(F)F)C(F)(F)F)c1ccccc1 56.9%
OCCCNc1nccc(-c2cc(Nc3cccc(Cl)c3)ncn2)n1 88.6%
C[C@@H]1C[C@@H]2O[C@H]2/C=C\C=C\C(=O)Cc2c(Cl)c(O)cc(O)c2C(=O)O1 80%
COc1ccc(NC(=O)/C(Cl)=C(/Cl)S(=O)Cc2ccc(C)cc2)cn1 (stereo not given) 94.5%
COc1ccc(CS(=O)/C(Cl)=C(/Cl)C(=O)Nc2ccc(OC)nc2)cc1 (stereo not given) 85%
COC(=O)Cc1[nH]n(-c2nc3ccccc3s2)c(=O)c1C(C)=Nc1ccc(OC)cc1 59.5%
COc1ccc(S(=O)(=O)N2CCN(C(=S)NCC3CCCO3)CC2)cc1OC (stereo not given) 74.2%
O=C1c2ccccc2C(O)N1Cc1ccccc1 (stereo not given) 49.7%
Cc1ccccc1C(=O)N1CCN(c2ccc(NC(=O)c3cccs3)cc2)CC1 49.3%
COc1ccc(C2=Nc3cc(C)ccc3OC2)cc1 91.3%
O=C(c1cc2cc(Br)cc(Br)c2oc1=O)N1CCOCC1 83.6%
COC(=O)c1[nH]c2cccc(C)c2c1NC(=O)CN1CCCc2ccccc21 87.4%
COc1cc(C2CC(=O)N3CN(Cc4ccccc4)CSC3=C2C#N)ccc1OCc1ccccc1 (stereo not given) 65%
O=C(c1cc(-c2ccc(O)cc2)on1)N1CCCc2ccccc21 83.9%
Fc1ccc2[nH]c3c(N4CCSCC4)ncnc3c2c1 53.7%
CCOc1ccc(-c2cc(C(=O)N/N=C/c3ccc(O)cc3)c3ccccc3n2)cc1 58.2%
C=CC(=O)OCCOCCOCCOCCOC(=O)C=C 83.3%
Clc1ccc2nc(-c3ccccc3)nc(C(Cl)Cl)c2c1 86.7%
